# DRD3 antagonist – qHTS of D3 Dopamine Receptor Antagonist: qHTS | D(3) dopamine receptor (Homo sapiens), P35462 | D3R cells, DiscoveRx beta-arrestin luminescence, antagonist mode; hits give low values | max response, negative = inhibition, % | hit rate 2.5% among 360,000 | AID 652054, 2013; in the data active = max response below about -50%; also: % is scaled to controls: 0 for no effect and ±100 for the full control effect
# Target sequence (P35462 whole entry, looked up): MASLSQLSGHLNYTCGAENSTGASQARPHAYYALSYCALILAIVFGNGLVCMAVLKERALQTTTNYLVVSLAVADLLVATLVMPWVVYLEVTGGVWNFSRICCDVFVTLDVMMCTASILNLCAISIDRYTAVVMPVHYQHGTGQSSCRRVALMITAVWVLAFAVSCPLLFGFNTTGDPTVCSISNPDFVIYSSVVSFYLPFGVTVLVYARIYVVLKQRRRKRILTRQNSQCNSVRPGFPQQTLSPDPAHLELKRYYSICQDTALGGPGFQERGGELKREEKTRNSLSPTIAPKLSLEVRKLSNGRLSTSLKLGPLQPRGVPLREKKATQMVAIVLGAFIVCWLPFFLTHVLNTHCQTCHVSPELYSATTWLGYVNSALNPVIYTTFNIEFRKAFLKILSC
#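 Cells expressing the human receptor were seeded at 1500 cells/well, incubated overnight at 37 degrees C in 5% CO2, then exposed to library compounds with dopamine controls for 90 minutes at 37 degrees C before luminescent detection.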
# TRPML1 inh – qHTS for Inhibitors of the Human Mucolipin Transient Receptor Potential 1 (TRPML1). Mucolipin-1 (Homo sapiens), Q9GZU1. TRPML1-inducible cells, Ca2+ dye fluorescence, FDSS; hits give low values; inhibition of EC80 agonist-evoked calcium signal. activity change, negative = inhibition, % (concentration not given with the values). hit rate 0.02% among 390,000. AID 624415, 2012; in the data active = activity change below about -50%;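 also: stimulus is agonist 54-4 at its EC80 concentration; % is scaled to controls: 0 for no effect and ±100 for the full control effect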
#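 Tet-induced TRPML1-DL cells loaded with Ca8 no-wash calcium dye were read kinetically on FDSS. Compound addition was followed by EC80 agonist 54-4 (4 uM final); inhibition was read over 110 s.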
# TRPML1 agonist – qHTS for Agonists of the Human Mucolipin Transient Receptor Potential 1 (TRPML1); Mucolipin-1 (Homo sapiens), Q9GZU1; hit rate 0.12% among 410,000; AID 624414, 2012; TRPML1-expressing cells, Ca2+ dye fluorescence, FDSS; activation, % (concentration not given with the values); in the data active = activation above about 50%; also: 0% is about no effect
#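 Agonist activity was taken from a 110 s kinetic Ca2+ dye read on the FDSS after pinning compounds onto TRPML1-DL cells. The cells were seeded at 1,500/well with Tet inducer, incubated about 16 h, then dye-loaded at room temperature.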
# DRD3 agonist – qHTS of D3 Dopamine Receptor Agonist: qHTS; hit rate 0.58% among 410,000; D(3) dopamine receptor (Homo sapiens), P35462; AID 652048, 2013; max activation, %; D3R DiscoveRx beta-arrestin cells, luminescence, 90 min; in the data active = max activation above about 30%; also: 0% is about no effect
#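 Cells at 1500/well, incubated overnight, then treated with pinned compounds (dopamine as control) for 90 min at 37 degrees C. DiscoveRx reagent added for 30 - 60 minutes at room temperature; luminescence read.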
# * hit, by the source's call; ? = inconclusive; · = no result given; ! = a repeat was not active. This is a sample that favours compounds with a hit; in the whole collection about 2.9% have one here.
SMILES,DRD3 antagonist,TRPML1 inh,TRPML1 agonist,DRD3 agonist
Cc1cccc(NC(=O)c2sc3nc(-c4cc5ccc(O)cc5oc4=O)[nH]c(=O)c3c2C)c1,·,?,112.4*,2.3
Cc1ccc(OCC(O)CN2CCN(Cc3ccc4c(c3)OCO4)CC2)c(C)c1 (configuration not stated),-59.8*,13.2,0.4,-11.0
CCOc1ccc(NC(=O)CN2CCN(C(=O)c3ccco3)CC2)cc1S(=O)(=O)N1CCCC1,-9.3,31.5,0.0,39.7*
CCCc1[nH]n(-c2ccc([N+](=O)[O-])cc2)c(=O)c1C=NCCc1c[nH]c2ccccc12,11.3,19.1,0.9,7.4
CC(C)COc1ccc(C(=O)Nc2onc3c2CCCC3)cc1,·,-6.2,0.3,-8.6
COc1ccccc1NC(=O)NCCN1CCN(c2cccc(Cl)c2)CC1,-91.6*,1.4,-0.8,-6.7
CCC(=O)NS(=O)(=O)c1ccc(-c2c(-c3ccccc3)noc2C)cc1,·,·,·,5.4
COC(=O)C1=C(C)N(Cc2ccccc2)C(=NCc2ccc(OC)cc2)N[C@H]1c1ccccc1,-54.3*,12.2,1.5,-39.7
COC(=O)CN1C(=O)CSc2ccc(S(=O)(=O)Nc3ccc(C)c(Cl)c3)cc21,·,7.3,-0.7,2.9
C=CS(=O)(=O)N(Cc1ccccc1Br)[C@H](CO)Cc1ccccc1,19.6,14.1,-1.1,15.7
Nc1ccc(S(=O)(=O)NN=CC=Cc2ccccc2[N+](=O)[O-])cc1,-65.2*,56.9,0.3,-17.0
Cc1ccc(CNC(=O)Cn2cc(S(=O)(=O)Cc3cccc(Cl)c3)c3ccccc32)cc1,·,-9.2,1.8,3.8
O=C1C2CCCN2C(=O)N1CCN1CCN(c2ccccc2)CC1 (configuration not stated),-3.3,-8.8,-0.3,-41.8
COc1ccc(-c2cc(C(C)=O)c(C)n2CCC(=O)Nc2ccc(C)c(Cl)c2)cc1,·,-12.8,1.5,1.4
Nc1cc2c(cc1C(=O)c1ccccc1)OCCO2,-60.1*,-4.6,-1.0,-1.4
Cc1ccc(-n2ncc3c(NCCCN4CCOCC4)ncnc32)cc1,·,26.1,1.1,-14.7
O=C(CNC(=O)c1cccc(Br)c1)N/N=C/c1cc(Br)cc(Br)c1O,-71.3*,16.9,1.8,-29.8
Cc1cc([N+](C)(C)C)cc(C)c1/C=C/c1ccnc2ccccc12,·,·,-0.3,·
COc1ccc(/C=C(/C(=O)c2cccs2)N2C=CC=CC2=C(C#N)C#N)cc1,-81.0*,-0.5,3.1,-9.7
Cc1ccc(CN2CCN(CCCn3cnc4c(OCc5ccccc5)ncnc43)CC2)cc1,-53.4*,-6.7,0.4,-63.9
CCCCn1nnnc1C(c1cccc2ccccc12)N1CCN(C/C=C/c2ccccc2)CC1 (configuration not stated),-107.4*,·,13.4,-13.3
O=c1oc2cc(O)ccc2cc1-c1nc2ccccc2o1,64.0,·,98.6*,5.0
COc1cc(C2CC(=O)Nc3cc4c(cc32)OCCO4)cc(OC)c1O (configuration not stated),·,10.3,-0.5,-3.8
CCN(CC)CCCOc1ccc(C)cc1Br,-74.6*,0.0,-0.5,1.4
CCOc1c(OC(C)=O)ccc(/C=C2\N=C(SCC)SC2=O)c1[N+](=O)[O-],-70.2*,4.3,0.3,0.7
SMILES,DRD3 antagonist,TRPML1 inh,TRPML1 agonist,DRD3 agonist
NCc1cc2c3c(c1)CCCN3CCC2,-65.5*,-4.1,1.6,10.5
CCC(c1nnnn1-c1ccc(OC)cc1)N1CCN(C/C=C/c2ccccc2)CC1 (configuration not stated),-56.8*,46.6,0.3,-4.1
CCOC(=O)Cn1c(CN2CCN(C(c3ccccc3)c3ccccc3)CC2)nc2c1c(=O)n(C)c(=O)n2C,5.2,-7.6,1.6,-12.4
COc1ccccc1-c1cc(C(=O)NCc2ccc(Cl)cc2)no1,?,19.7,3.2,-51.6
O=C(COc1ccccc1)NC(NC(=S)Nc1ccccc1C(=O)O)C(Cl)(Cl)Cl (configuration not stated),-77.3*,13.5,1.1,-0.6
Cc1ccn2c(NCc3ccccc3)c(-c3cccc(SC4CCCCC4)c3)nc2c1,103.3,30.7,-1.0,41.3*!
CCCCNc1nc2ccccc2n1CC(=O)N1CCc2ccccc2C1,-76.0*,16.6,-0.9,-44.6
COc1ccc2cc(C(c3nnnn3C(C)(C)C)N3CCSCC3)c(=O)[nH]c2c1 (configuration not stated),-57.1*,-6.0,2.1,-7.0
CC(C)[C@@H]1Cc2[nH]c(=S)[nH]c(=O)c2[C@H](C)O1,-10.4,·,-0.6,6.5
CCCCNC(=O)NC12CC3CC(CC(C3)C1)C2,-4.3,19.6,-0.6,-3.0
Fc1ccc(-n2cc(CNCCc3ccncc3)c(-c3ccccc3Cl)n2)cc1,-0.9,26.0,1.0,-11.3
COc1ccc(C(=O)N/C(=C/c2cccs2)c2nc3ccccc3[nH]2)cc1OC,19.0,2.8,0.0,-4.8
O=C(NCc1cccnc1)/C(=C\c1ccc(-c2ccc(Br)cc2)o1)S(=O)(=O)c1ccccc1,-89.2*,31.9,-0.2,-12.7
CCCCNCCOCCOc1ccc(Cl)cc1Br,-87.1*,14.1,-1.3,-23.9
O=S(=O)(c1ccccc1)c1nc(-c2ccccc2)oc1NCc1cccnc1,1.8,2.4,1.0,-2.1
Cc1cnccn1,·,·,0.0,·
CNC(=O)NC(=S)NC(=O)c1ccc(OC)cc1,-72.2*,-14.7,0.3,-6.9
Nc1nc(Cl)nc2c1ncn2[C@H]1C[C@H](O)[C@@H](CO)O1,-80.3*,-2.1,0.5,14.0
CCCOc1cccc(C(=O)N(Cc2ccc(C)o2)C2CCS(=O)(=O)C2)c1 (configuration not stated),·,9.9,0.3,-0.6
CC1CCCC(NC(=O)CSc2n[nH]c(=O)n2Cc2ccccc2)C1C (configuration not stated),-4.0,-0.2,0.4,48.1*
OCCC1CN(Cc2ccc(F)cc2)CCN1CCCc1ccccc1 (configuration not stated),-57.7*,-22.0,0.3,-17.6
CC1CCCCN1C(=O)c1cccc(NC2=C(Cl)C(=O)N(Cc3ccccc3)C2=O)c1 (configuration not stated),-2.1,7.8,1.4,-0.9
Cc1cnc2ccccc2c1/C=C/c1ccc(N(C)C)cc1,·,·,-0.5,·
CCOC(=O)Cc1ccc(NC(=O)N(Cc2ccc(OC)cc2)C2CCN(C(C)=O)CC2)cc1,·,8.6,0.3,2.9
CC(=O)Nc1c([N+](=O)[O-])cc2[nH]c(=O)[nH]c2c1[N+](=O)[O-],?,36.6,1.6,-5.1
c1ccc(COc2ncnc3c2ncn3CCCN2CCN(Cc3cccc4ccccc34)CC2)cc1,-67.1*,·,·,-5.3
COc1ccc2nc(Nc3nc(CSc4nnnn4-c4ccccc4)cc(=O)[nH]3)nc(C)c2c1,-58.5*,12.6,0.1,7.0

# Compound activity as filed in PubChem.
